hNpr1 antagonist = Natriuretic polypeptide receptor (hNpr1) antagonism - Primary qHTS. Atrial natriuretic peptide receptor 1 (Homo sapiens), P16066. HEK293 hNpr1 GloSensor cGMP, ANP-stimulated luminescence. Potency, µM (series often up to 46.3 µM), for the others: at the top dose activity change, negative = inhibition, usual class: inhibitors. 76,000 compounds, 1.6% hits; calls by dose curve; note: nearly all actives have a fitted effect of over 60% in size
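HEK293 cells stably expressing human Npr1 and cGMP GloSensor pGS-40F, loaded 2 h with 2% GloSensor reagent, given compound 30 min at room temperature. Luminescence read before and 20 min after 0.1 nM hNppA.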
HEK cytotox = Cytotoxic Profiling in HEK 293 Cell Line of Diverse Libraries Using Quantitative High-Throughput Screening. HEK 293 viability, ATP luminescence (CellTiter-Glo), 48-72 h. Potency, µM (top dose mostly 115 µM), for the others: at the top dose activity change, negative = cytotoxicity, actives largely listed as inhibitors. 94,000 compounds, 6.6% hits; note: nearly all actives have a fitted effect of over 60% in size
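250 HEK 293 cells/well; compound by pintool; incubated 48 or 72 hr at 37 degree Celsius; CellTiter-Glo added, 10 min RT, luminescence imaged.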
Luciferase inh = Firefly luciferase inhibition profiling of diverse chemical library using quantitative high-throughput screening | AID 1347043, 2019 | purified P. pyralis luciferase, luminescence, biochemical | 76,000 compounds, 2.5% hits | Potency, µM (doses to about 115 µM), most hits filed as inhibitors; note: nearly all actives have a fitted effect of over 65% in size
Target sequence (P08659 whole entry, looked up): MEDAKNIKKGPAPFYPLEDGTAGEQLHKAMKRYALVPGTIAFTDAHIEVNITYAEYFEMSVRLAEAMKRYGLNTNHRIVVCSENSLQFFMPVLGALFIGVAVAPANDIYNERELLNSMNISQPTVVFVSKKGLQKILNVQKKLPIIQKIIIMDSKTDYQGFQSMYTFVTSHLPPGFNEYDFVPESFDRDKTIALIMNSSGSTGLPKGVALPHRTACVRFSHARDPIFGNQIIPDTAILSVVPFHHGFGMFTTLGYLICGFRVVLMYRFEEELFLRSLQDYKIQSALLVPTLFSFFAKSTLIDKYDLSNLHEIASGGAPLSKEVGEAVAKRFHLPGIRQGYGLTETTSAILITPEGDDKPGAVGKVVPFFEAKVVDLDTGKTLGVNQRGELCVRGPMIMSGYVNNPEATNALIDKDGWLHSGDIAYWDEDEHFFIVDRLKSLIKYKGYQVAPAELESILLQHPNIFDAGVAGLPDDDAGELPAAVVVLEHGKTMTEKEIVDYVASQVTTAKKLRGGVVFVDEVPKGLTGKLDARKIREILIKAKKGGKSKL
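Inhibitors were tested against purified firefly luciferase in a biochemical, low-substrate format (both substrates at 10uM) and luminescence measured with a CCD imager.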
3T3 cytotox = Cytotoxic Profiling in NIH 3T3 Cell Line of Diverse Libraries Using Quantitative High-Throughput Screening | NIH 3T3 viability, CellTiter-Glo ATP luminescence, 48-72 h | Potency, µM (top dose mostly 96.7 µM), inactives show at the top dose activity change, negative = cytotoxicity, usual class: inhibitors | 94,000 compounds, 4.3% hits | AID 1345082, 2018; note: nearly all actives have a fitted effect of over 55% in size
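First NIH 3T3 cells are plated at 400 cells/well; next compound is pinned in; then plates incubate 48 or 72 hr at 37 °C; finally CellTiter-Glo is added and luminescence read after 10 min.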
* = called active by the depositor; [ ] = remark or other dose. This is a sample that favours compounds with a hit; in the whole collection about 11% have one here. Unless noted, calls come from the whole dose curve; as a rule, active = well fitted curve in the direction sought with a large enough effect; inconclusive = small, poorly fitted or top-dose-only effect, or another doubt; inactive = no such curve, though single readings can be large; an effect the other way counts as inactive or inconclusive. % is set by controls: 0 for no effect and ±100 for the full control effect; potency is the fitted concentration of half-maximal effect.

`Cc1noc(C)c1-c1cc(-c2cccc(F)c2)cn2cncc12` gave hNpr1 antagonist -21%[70.6 µM], HEK cytotox inconclusive, Luciferase inh inactive and 3T3 cytotox 45µM*.
COc1ccc(OC)c(C(O)Cn2ccn3nc(-c4ccc(C(C)C)cc4)cc3c2=O)c1 (stereo not drawn) was read as hNpr1 antagonist inconclusive, HEK cytotox 32µM*, Luciferase inh inconclusive and 3T3 cytotox -9%.
FC(F)(F)c1ccnc(N2CCOCC3(CN(Cc4ccccc4)C3)C2)n1 was read as hNpr1 antagonist 1%[70.6 µM], HEK cytotox inconclusive, Luciferase inh inactive and 3T3 cytotox -24%[138 µM].
`CC1(CCCCN2CCOCC2)COc2ccc(C(=O)NCc3ccccc3)cc2N1` (stereo not drawn) gave hNpr1 antagonist 1%[70.6 µM], HEK cytotox inconclusive, Luciferase inh inactive and 3T3 cytotox -22%[138 µM].
For CN(c1ccccc1)c1cc(=O)c2ccnc(NCC3CCOCC3)c2o1 the results were hNpr1 antagonist 5%[70.6 µM], HEK cytotox inconclusive, Luciferase inh inactive and 3T3 cytotox 8.9µM*.
For CN(Cc1cnn(-c2ccccc2)c1)Cc1cc2ccccc2[nH]c1=O the results were hNpr1 antagonist 5%, HEK cytotox -1%, Luciferase inh inactive and 3T3 cytotox inactive.
N#Cc1ccc2nc(CO[C@H]3CN(C(=O)c4cccnc4)C[C@H]3F)[nH]c2c1 was read as hNpr1 antagonist 3%[70.6 µM], HEK cytotox -13%[172 µM], Luciferase inh inactive and 3T3 cytotox -10%[174 µM].
`Cc1ccc(Nc2ccnc(N3CCCC3C(=O)N3CCN(Cc4ccccc4)CC3)n2)cc1` (stereo not drawn) gave HEK cytotox 14µM* and 3T3 cytotox 35µM*.
COc1ccc(C(=O)N2CC(c3nnc(-c4ccc(C)cc4)o3)C3(CCOCC3)C2)c(C)c1 (stereo not drawn) was read as hNpr1 antagonist 0%, HEK cytotox inconclusive, Luciferase inh inactive and 3T3 cytotox -5%.
For COCCCNC(=O)C1CCN(C(=O)c2ncn3c2COC(c2ccc(OC)cc2)C3)CC1 (stereo not drawn) the results were hNpr1 antagonist -9%, HEK cytotox 12%, Luciferase inh inactive and 3T3 cytotox inactive.
`CCC1=C(C(=O)OC)C(c2cccc(C)c2)N2C(CC(=O)Nc3ccc(OC)cc3)=CSC2=N1` (stereo not drawn) gave hNpr1 antagonist -13%, HEK cytotox 40µM*, Luciferase inh inactive and 3T3 cytotox inconclusive.
Screening Cc1ccc(CN2CCc3nc(C(=O)NCc4ccccc4)oc3CC2)o1 returned hNpr1 antagonist 5%[70.6 µM], HEK cytotox -16%[172 µM], Luciferase inh inactive and 3T3 cytotox inconclusive.
Screening CC1=C[C@@H](CNC(=O)Cn2cnnn2)[C@H](C(C)C)C[C@H]1Cc1nc2ccccc2n1C returned hNpr1 antagonist inconclusive, HEK cytotox inconclusive, Luciferase inh inactive and 3T3 cytotox 89µM*.
Screening CC1(C)[C@H](Cc2cc(COc3ccccc3)on2)C[C@@H]1NC(=O)C1CCC1 returned hNpr1 antagonist inconclusive, HEK cytotox 35µM*, Luciferase inh inactive and 3T3 cytotox inconclusive.
`CC1=C[C@@H](CN(C)CCC#N)[C@H](C(C)C)C[C@H]1Cc1nnc(-c2ccccc2F)o1` gave hNpr1 antagonist inconclusive, HEK cytotox 79µM*, Luciferase inh inactive and 3T3 cytotox inconclusive.
Cc1nn(-c2ccc(C(C)(C)C)cc2)c(C)c1[C@@H]1C=C[C@@H](NC(=O)CCC(=O)O)C1 was read as hNpr1 antagonist 1%[70.6 µM], HEK cytotox inconclusive, Luciferase inh 20µM* and 3T3 cytotox -22%[174 µM].
COc1ccc(-c2noc(-c3nc(-c4cccnc4)no3)n2)cc1 was read as hNpr1 antagonist -1%, HEK cytotox 13%, Luciferase inh inactive and 3T3 cytotox 4%.
COc1ccc(-c2cnc3n[nH]c(-c4ccc(F)cc4C)c3n2)cc1 was read as hNpr1 antagonist -1%[70.6 µM], HEK cytotox 45µM*, Luciferase inh inactive and 3T3 cytotox 32µM*.
For O=c1cc(-c2cccnc2)oc2c(NCc3ccccc3)nccc12 the results were hNpr1 antagonist 5%[70.6 µM], HEK cytotox inconclusive, Luciferase inh inconclusive and 3T3 cytotox 22µM*.
For CN1C[C@@H](NC(=O)c2ccccc2)C[C@H]1c1nc(-c2ccc(F)cc2)no1 the results were hNpr1 antagonist -9%[70.6 µM], HEK cytotox inconclusive, Luciferase inh inactive and 3T3 cytotox -37%[174 µM].
For CCC(CC)C(=O)NC[C@H]1O[C@@H](CC(=O)N2CCN(c3ccccc3OC)CC2)[C@H](O)[C@@H]1O the results were hNpr1 antagonist 3%, HEK cytotox inactive, Luciferase inh inactive and 3T3 cytotox -7%.
Screening CC(=O)Nc1cccc(-c2n[nH]c3c2CC(=O)N(c2ccccc2)C3)c1 returned hNpr1 antagonist -9%[70.6 µM], HEK cytotox -25%[172 µM], Luciferase inh inactive and 3T3 cytotox inconclusive.
`CCCc1cc(N2CCC(N[C@@H]3CCNC3)CC2)nc(C)n1` gave hNpr1 antagonist 4%, HEK cytotox 1%, Luciferase inh inactive and 3T3 cytotox -18%.
`COC(=O)CCCNC(=O)[C@@H]1[C@@H](NC(=O)Nc2cccc(OC)c2)CCN1C(=O)C=C(C)C` gave hNpr1 antagonist 0%, HEK cytotox -2%, Luciferase inh inactive and 3T3 cytotox 0%.
`CC(=O)N1CCCC(C(=O)N2CCCC(c3nc4ncccc4[nH]3)C2)C1` (stereo not drawn) gave HEK cytotox -7% and 3T3 cytotox -16%.
Screening O=C(c1ccc(Cl)cc1)N1CCC(n2cc(-c3nc(-c4ccccc4)no3)nn2)C1 (stereo not drawn) returned hNpr1 antagonist inconclusive, HEK cytotox 22µM*, Luciferase inh inconclusive and 3T3 cytotox -55%.
`Cc1cccc(C(=O)NC(CC(C)C)c2nnc3n2CCNCC3)n1` (stereo not drawn) gave hNpr1 antagonist -5%, HEK cytotox -2%, Luciferase inh inactive and 3T3 cytotox 1%.
COc1cccc(-c2ccccc2NC(=O)C2CCN(Cc3cc(F)ccc3F)CC2)c1 was read as hNpr1 antagonist inconclusive, HEK cytotox 22µM*, Luciferase inh inactive and 3T3 cytotox inconclusive.
For CC(=O)Nc1cccc(C(=O)NC2CCCN(c3cc(-c4ccc(Cl)cc4)[nH]n3)C2)c1 (stereo not drawn) the results were hNpr1 antagonist 5%, HEK cytotox 45µM*, Luciferase inh 32µM* and 3T3 cytotox inconclusive.
For CCN1C(=O)CCc2cc(NC(=O)c3ccc(F)cc3)ccc21 the results were hNpr1 antagonist 2%, HEK cytotox 40µM*, Luciferase inh inconclusive and 3T3 cytotox inconclusive.
For CC(C)N1C[C@H](O)C[C@H]1c1nc(-c2ccc3c(c2)OCO3)no1 the results were hNpr1 antagonist 0%[70.6 µM], HEK cytotox -23%[172 µM], Luciferase inh 40µM* and 3T3 cytotox -30%[174 µM].
Screening CSCC(=O)N[C@H]1CCN2C(=O)N(c3cccc(C(C)=O)c3)C(=O)[C@@H]2C1 returned hNpr1 antagonist 6%[70.6 µM], HEK cytotox 0%[172 µM], Luciferase inh inactive and 3T3 cytotox 2%[174 µM].

Bioassay records deposited in PubChem by National Center for Advancing Translational Sciences (NCATS).
